Laboratory results: PubChem BioAssay (NCI)
Compounds without any hit were thinned out: in the full panel of roughly 83,000, 20% have a hit.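 96-well plates, one dose, 48 hours. Percent growth reported; active if below 10.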 A number with no mark means an inactive call. The source made the active and inactive calls.

What follows are compounds tested on EKVX NSCLC (assay: NCI-60 one-dose screen, 48 h (100 = growth as untreated, 0 = no growth, -100 = all killed)). Conditions: 10 µM unless noted.
Experimental: Growth inhibition of the EKVX human Non-Small Cell Lung tumor cell line is measured as a screen for anti-cancer activity. Cells are grown in 96 well plates and exposed to the test compound for 48 hours. Compounds are tested at a single concentration, which is 10^-5 M for most compounds. The reported endpoint is percent growth (GI% or GIPRCNT), where numbers from 0 - 100% represent growth inhibition, and numbers from -100% - 0 represent cell death. For example, a value of 40 represents 60% growth inhibition. A value of 0 means no net growth occurred over the course of the experiment. A value of -40 indicates 40% of cells at the beginning of the experiment died by the end of the experiment. A value of -100 means all cells are dead at the end of the experiment.
NCI-60 Human Tumor Cell Lines Screen was performed using the standard one-dose NCI protocol, which is described in more detail at https://dtp.cancer.gov/discovery_development/nci-60/default.htm.
Compounds with GIPRCNT values below 10 were considered active. Activity score was based on GIPRCNT using the following formula: […]
Score is 0 for GIPRCNT values of 100 or above, 50 for GIPRCNT values of 0, and 100 for GIPRCNT values of -100.
`O=c1[nH]c(=O)c2c(-c3cc4ccccc4oc3=O)ccnc2[nH]1` was tested, and the growth was 103%.
`COc1ccc(NC(=O)Cn2c(/C=C/c3cccc([N+](=O)[O-])c3)nc3ccccc3c2=O)cc1` showed a growth of 87.8%.
`N#Cc1c(-c2ccc(Cl)cc2)nc2n[nH]c(-c3ccc(Cl)cc3)c2c1-c1cccs1` gave a growth of 30.3%.
Compound `NS(=O)(=O)c1ccc(N=Nc2c(O)n(CC(=O)Nc3ccccc3Cl)c3ccccc23)cc1` has a growth of 38.1%.
`Cc1cccc(-c2nc(Nc3ccc(C)c(S(N)(=O)=O)c3)c3ccccc3n2)c1` gave a growth of 22.7%.
`N#Cc1c(NCc2ccccc2)n[nH]c1Nc1ccccc1` showed a growth of 52.8%.
For `O=C(COc1ccc(NC(=O)Nc2ccc(Cl)c(Cl)c2)cc1)N=Nc1c(O)[nH]c2ccc(Cl)cc12`, the growth was 7.69% (active).
For `CN(C)c1nc(NCCNS(=O)(=O)c2ccc(C(=O)/C=C/c3ccc(F)cc3)cc2)nc(Nc2ccc(F)cc2)n1`, the growth was -49% (active).
`COc1ccc2c(c1)C(=N/N=C(\C)c1ccc(OC)c(S(N)(=O)=O)c1)C(=O)N2` was tested, and the growth was 90.3%.
Work on `Cc1ccc(C(=O)CSc2nc3ccc(C)cc3c(=O)n2-c2ccc(F)cc2)cc1` yielded a growth of 62.8%.
`O=C(COc1ccc(NC(=O)Nc2ccccc2)cc1)N=Nc1c(O)[nH]c2ccc([N+](=O)[O-])cc12` was tested, and the growth was 73.5%.
`Cn1cc(-c2nc(N)nnc2-c2c[nH]c3ccc(Br)cc23)c2cccnc21` gave a growth of 67.4%.
`O=c1c2ccccc2nc(-c2ccccc2)n1/N=C/c1ccc2ccccc2c1` was tested, and the growth was 80.3%.
With `CCOC(=O)C1=C(N)N(c2ccccc2)C2=C(C(=O)CC(C)(C)C2)C1c1ccc(Cl)cc1Cl` (stereo not given) the growth was 18.8%.
`COc1ccc(NC(=O)[C@H](C)N)cc1C(=O)Nc1cccc(C2CC(=O)c3c(cc(OC)c(OC)c3OC)O2)c1` (stereo not given in full) gave a growth of 97.2%.
`CN(C)c1nc(NCCNS(=O)(=O)c2ccc(C(=O)/C=C/c3ccc(C(F)(F)F)cc3)cc2)nc(Nc2ccc(F)cc2)n1` showed a growth of 13.6%.
`O=C1c2c(c3c4cc(F)ccc4oc3c3[nH]c4ccc(Br)cc4c23)C(=O)N1O` showed a growth of 76.5%.
`Nc1n[nH]c2cccc(C#Cc3cccc(NC(=O)c4cccc(Cl)c4)c3)c12` gave a growth of 44.9%.
`CC1[C@H]2[C@H](C[C@H]3[C@@H]4CC=C5c6sc(Nc7ccccc7F)nc6CC[C@]5(C)[C@H]4CC[C@@]32C)O[C@]12CC[C@@H](C)CO2` (stereo not given in full) was tested, and the growth was -52.5% (active).
With `Cc1cccc(Nc2nc3ccccc3nc2/C=C/c2ccc(F)cc2)c1` the growth was 83.7%.
`Cc1ccc(-c2nc(Nc3ccccc3S(N)(=O)=O)c3ccccc3n2)cc1` showed a growth of 74.1%.
`CC(=O)NNc1ccc2nnc(-c3ccccc3)n2n1` gave a growth of 95.9%.
Work on `CCN1C(=O)N(CC)C2NNC(Sc3c(C(=O)O)c4ccccc4n(C4CCCC4)c3=O)=NC21` (stereo not given) yielded a growth of 45.7%.
With `Cn1cc(-c2cc(N)n3nc(-c4cn(C)c5ncccc45)cc3n2)c2cccnc21` the growth was 95%.
`CC1=C(C(=O)c2ccccc2)C(c2ccc(-n3cncn3)cc2)n2c(nc3ccccc32)N1` (stereo not given) gave a growth of 64.4%.
With `O=C(C1=CNC(=S)NC1c1ccc(O)cc1)c1cc2ccccc2oc1=O` (stereo not given) the growth was 107%.
With `COc1ccc(/C=C2\C(=O)Nc3ccc(Cl)cc32)cc1OCc1ccccn1` the growth was 23.8%.
`CCN(CC)CCOc1ccc(Nc2ncc3cc(-c4ccc(O)c(C#N)c4)c(=O)n(C)c3n2)cc1` gave a growth of 139%.
With `O=C(/C=C/c1cccc(OCc2ccccc2)c1)c1nc2ccccc2[nH]1` the growth was 36.4%.
Work on `COC(OC)C1=C(C)OC(N)=C(C#N)C12C(=O)Nc1ccccc12` (stereo not given) yielded a growth of 99.7%.
For `Cn1cc(-c2cc3nc(-c4cn(C)c5ncccc45)cc(N)n3n2)c2cc(Cl)ccc21`, the growth was -38.5% (active).
Work on `COc1ccc(C(=O)/C=C/c2ccc(Cl)c(Cl)c2)cc1S(N)(=O)=O` yielded a growth of 24.1%.
`CCCCSc1nc(Nc2ccc(C(C)=O)cc2)c(C#N)c(-c2ccc(OC)cc2)n1` gave a growth of 65.1%.
`CCN1CCN(Cc2ccc(C(=O)Nc3cccc(C#Cc4cccc5[nH]nc(N)c45)c3)cc2C(F)(F)F)CC1` was tested, and the growth was -93.1% (active).
For `O=C(NN1C(=O)/C(=C/C=C/c2ccc([N+](=O)[O-])o2)SC1=S)c1cccc(O)c1`, the growth was -96.8% (active).
`COc1cc(-c2ccc(/C=N/NC(=O)c3[nH]c4ccc(Br)cc4c3-c3ccccc3)o2)cc(OC)c1OC` showed a growth of 65.7%.
For `Cc1ccc2c(c1)nc(-c1ccccc1)n2CC(=O)N=Nc1c(O)[nH]c2ccc(Br)cc12`, the growth was -77.2% (active).
For `CC(=O)Nc1ccc(-c2nc3cc(-c4ccc(O)cc4)ccc3n2C)cc1`, the growth was 56.3%.
`COc1cc(OC)cc(C(=O)Nc2cccc(-c3cn(-c4ccc(S(N)(=O)=O)cc4)nn3)c2)c1` showed a growth of 78.8%.
In the case of `Cc1ccc(NC(=O)CN2CCN(c3ncnc4c3cnn4-c3ccccc3)CC2)cc1`, the growth is reported as 81%.
